Where “and” joins values, the source holds several entries; their conditions need not be identical. Identical values can stand only once. Inconclusive results are not listed. Values without a mark were called inactive. Calls of active or inactive are those of the source. The call rests on the fitted dose curve; in most records, active means well fitted inhibition curve with a large enough effect; inconclusive means small, poorly fitted or top-dose-only effect; inactive means no such curve, though single readings can be large or run the other way.
Potency means the concentration at half of the fitted maximal effect.

The first test concerns Zika virus NS2B-NS3 protease (linked). Kind of test: 384 well plate NINDS AMC confirmatory qHTS for Zika virus inhibitors (AID 1347163). Further: nearly all actives have a fitted effect of over 50% in size.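 On activity change, negative = inhibition: linked protease at 5 30 or 60 nM final depending on run; fluorescence of AMC released from Ac-VKTGKR-AMC peptide cleaved by the protease; top concentration of the series differs between compounds; 0% = no-inhibitor control and -100% = no-enzyme control.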 The settings on record: Recombinant NS2B-NS3 protease, Ac-VKTGKR-AMC fluorescence; series mostly up to 100 µM; activity change, negative = inhibition: at the top concentration. The method in brief: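 Fluorescence at 355/460 nm was read after 25 minutes of cleavage of 30 microM Ac-VKTGKR-AMC at room temperature, in the dark. Before substrate addition, compounds (up to 1 mM final) sat ~15 minutes with 5, 30 or 60 nM linked protease. Signals were normalized to no-enzyme and no-inhibitor wells.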
With `O=C(O)c1ccc(CCCc2ccc(OCCc3ccc(F)cc3)cc2)o1`, the Potency was 5.01 µM (active).

Take `O=C(/C=C/c1c(C(=O)O)[nH]c2cc(Cl)cc(Cl)c12)Nc1ccccc1`: the Potency is 1.12 µM (active).

Take `CC(C)C(=O)c1cn(CC(=O)COc2ccc(Oc3ccccc3)cc2)c2ccc(C(=O)O)cc12`: the Potency was 44.7 µM (active).

Turning to `N#CC1C(=O)Nc2scc(-c3ccc(-c4ccccc4O)cc3)c2C1=O` (centres undefined), the Potency was 6.31 µM (active).

Turning to `O=S(=O)(O)c1ccc2c(N=Nc3ccc(S(=O)(=O)O)c4ccccc34)c(O)c(S(=O)(=O)O)cc2c1`, the Potency is 63.1 µM (active) and 79.4 µM (active).

For `CC1(C)CCC(C)(C)c2cc3c(cc21)Sc1ccccc1N=C3c1ccc(C(=O)O)cc1`, the Potency is 8.91 µM (active).

As for `O=S(=O)(O)c1cc(O)c2c(N=Nc3ccc(Nc4ccccc4)c4c(S(=O)(=O)O)cccc34)cc(S(=O)(=O)O)cc2c1`, the Potency is 12.6 µM (active).

Consider `O=C(O)c1cc(O)c2cccc(O)c2c1O[C@@H]1O[C@H](CO)[C@@H](O)[C@H](O)[C@H]1O`, for which the “activity change, negative = inhibition” value is 202%.

For the compound `CCOc1c2c(c(OCC)c3ccccc13)C(=O)N(c1ccc(CC(=O)NS(=O)(=O)c3ccccc3)cc1)C2`, the “activity change, negative = inhibition” value was 527%.

The subject of the next test is Zika virus NS2B-NS3 protease (linked construct). In words: 384 well plate NINDS Rhodamine confirmatory qHTS for Zika virus inhibitors (AID 1347164).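 Further: fluorescence from protease cleavage of Ac-LKRR-rhodamine 110 substrate; nearly all actives have a fitted effect of over 65% in size.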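 On activity change, negative = inhibition: top concentration of the series differs between compounds; plate controls were no-inhibitor control for no effect and no-enzyme control for full effect.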 The settings on record: rhodamine-110 peptide substrate fluorescence; series mostly up to 100 µM; activity change, negative = inhibition: at the top concentration. The method in brief:
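Fluorescence at 485/538 nm was measured 25 minutes after adding 10 microM Ac-LKRR-Rd substrate, in the dark at room temperature. The protease (5, 30 or 60 nM final) had been preincubated ~15 minutes with compound; aprotinin as control.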
In general terms: Quantitative high-throughput screening tests each substance at several concentrations.
Turning to `CCOc1ccc(-c2ccc(Cn3c(CC(C)(C)C(=O)O)c(SC(C)(C)C)c4cc(OCc5ccc(C)cn5)ccc43)cc2)cn1`, the “activity change, negative = inhibition” value was -233%.

Take `COc1cccc(-n2nc(C(=O)O)cc2-c2ccc(C3CCCCC3)c(Cl)c2)c1`: the Potency was 5.01 µM (active).

In the case of `O=C(O)c1ccc(CCCc2ccc(OCCc3ccc(F)cc3)cc2)o1`, the “activity change, negative = inhibition” value was -31.7%.

Consider `O=C(/C=C/c1c(C(=O)O)[nH]c2cc(Cl)cc(Cl)c12)Nc1ccccc1`, for which the Potency is 8.91 µM (active).

With `CC(C)C(=O)c1cn(CC(=O)COc2ccc(Oc3ccccc3)cc2)c2ccc(C(=O)O)cc12`, the “activity change, negative = inhibition” value was -191%.

Regarding `O=C(O)c1cnn(-c2nc3cc(OC(F)(F)F)c(Cl)cc3[nH]2)c1`, the Potency was 0.794 µM (active).

For the compound `CC(C)C1=CCC(C)(O)C(OC2OC(CO)C(O)C(O)C2O)C1` (centres undefined), the Potency is 5.62 µM (active).

Consider `N#CC1C(=O)Nc2scc(-c3ccc(-c4ccccc4O)cc3)c2C1=O` (centres undefined), for which the Potency was 12.6 µM (active).

Consider `O=S(=O)(O)c1ccc2c(N=Nc3ccc(S(=O)(=O)O)c4ccccc34)c(O)c(S(=O)(=O)O)cc2c1`, for which the Potency is 15.8 µM (active) and 12.6 µM (active).

On to `Nc1c(N=Nc2ccc(-c3ccc(N=Nc4cc(S(=O)(=O)O)c5ccccc5c4N)cc3)cc2)cc(S(=O)(=O)O)c2ccccc12`, for which the Potency is 7.08 µM (active).

Consider `CC1(C)CCC(C)(C)c2cc3c(cc21)Sc1ccccc1N=C3c1ccc(C(=O)O)cc1`, for which the Potency was 4.47 µM (active).

Regarding `CC(C)N=c1cc2n(-c3ccc(Cl)cc3)c3ccccc3nc-2cc1Nc1ccc(Cl)cc1`, the “activity change, negative = inhibition” value is -15% [at 1 mM].

For the compound `O=S(=O)(O)c1cc(O)c2c(N=Nc3ccc(Nc4ccccc4)c4c(S(=O)(=O)O)cccc34)cc(S(=O)(=O)O)cc2c1`, the Potency is 6.31 µM (active).

As to `O=C(O)c1cc(O)c2cccc(O)c2c1O[C@@H]1O[C@H](CO)[C@@H](O)[C@H](O)[C@H]1O`, the Potency is 2.82 µM (active).

Consider `CCOc1c2c(c(OCC)c3ccccc13)C(=O)N(c1ccc(CC(=O)NS(=O)(=O)c3ccccc3)cc1)C2`, for which the “activity change, negative = inhibition” value is -266%.

The record behind these values is PubChem BioAssay (NCATS).
